From PubChem BioAssay AID1159580 (chemical genetic matrix, 2015)
“And” between values parts separate entries of the source, which are not always exact repeats. Equal entries are not always repeated. About 2,000 (36%) of roughly 5,500 compounds were called active. Inconclusive results (about 18%) are left out. No stated cut-off is given here; in the data, active means normalized growth mostly below about 0.91 (no sharp cut-off); inconclusive means no clear call, values can overlap the other calls; inactive means mostly above about 0.92. This is one part of the list. Where a structure was tested more than once in an assay, its records may differ in their call.

Assay: chemical genetic growth profiling, strain panel (AID 1159580);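 further: tested at 20 µM; growth read once vehicle control cultures reached saturation at 30 °C; 1 = growth at the plate median or of vehicle wells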
Conditions: growth OD

Measured: normalized growth

CSc1ccc2c(c1)N(CCC1CCCCN1C)c1ccccc1S2 (stereo not given)
active: S. cerevisiae deletion strains, locus YJR075W, strain HOC1, stronger effect = lower value 0.823 | S. cerevisiae deletion strains, locus YKL190W, strain CNB1, stronger effect = lower value 0.0633 | S. cerevisiae deletion strains, locus YKR001C, strain vps1, stronger effect = lower value 0.0672 | S. cerevisiae deletion strains, locus YLR039C, strain RIC1, stronger effect = lower value 0.175 | S. cerevisiae deletion strains, locus YLR058C, strain SHM2, stronger effect = lower value 0.0859 | S. cerevisiae deletion strains, locus YLR102C, strain apc9, stronger effect = lower value 0.176 | S. cerevisiae deletion strains, locus YLR262C, strain YPT6, stronger effect = lower value 0.155 | S. cerevisiae deletion strains, locus YLR268W, strain sec22, stronger effect = lower value 0.122 | S. cerevisiae deletion strains, locus YLR330W, strain CHS5, stronger effect = lower value 0.0954 | S. cerevisiae deletion strains, locus YLR342W, strain FKS1 (second series), stronger effect = lower value 0.07 | S. cerevisiae deletion strains, locus YLR342W, strain FKS1, stronger effect = lower value 0.866 | S. cerevisiae deletion strains, locus YLR371W, strain rom2, stronger effect = lower value 0.116 | S. cerevisiae deletion strains, locus YLR418C, strain cdc73, stronger effect = lower value 0.155 | S. cerevisiae deletion strains, locus YML016C, strain PPZ1, stronger effect = lower value 0.0677 | S. cerevisiae deletion strains, locus YML032C, strain rad52, stronger effect = lower value 0.484 | S. cerevisiae deletion strains, locus YML124C, strain tub3, stronger effect = lower value 0.282 | S. cerevisiae deletion strains, locus YMR058W, strain fet3, stronger effect = lower value 0.859 | S. cerevisiae deletion strains, locus YMR223W, strain ubp8, stronger effect = lower value 0.142 | S. cerevisiae deletion strains, locus YMR231W, strain pep5, stronger effect = lower value 0.32 | S. cerevisiae deletion strains, locus YMR263W, strain SAP30, stronger effect = lower value 0.569 | S. cerevisiae deletion strains, locus YNL067W, strain RPL9B, stronger effect = lower value 0.221 | S. cerevisiae deletion strains, locus YNL153C, strain GIM3, stronger effect = lower value 0.0926 | S. cerevisiae deletion strains, locus YNL209W, strain ssb2, stronger effect = lower value 0.856 | S. cerevisiae deletion strains, locus YNL224C, strain SQS1, stronger effect = lower value 1.11 [resistant] | S. cerevisiae deletion strains, locus YNL233W, strain BNI4, stronger effect = lower value 0.0906 | S. cerevisiae deletion strains, locus YNL307C, strain MCK1, stronger effect = lower value 0.1 | S. cerevisiae deletion strains, locus YNL322C, strain KRE1, stronger effect = lower value 0.0818 | S. cerevisiae deletion strains, locus YNR052C, strain pop2, stronger effect = lower value 0.133 | S. cerevisiae deletion strains, locus YOL006C, strain TOP1, stronger effect = lower value 0.115 | S. cerevisiae deletion strains, locus YOL147C, strain pex11, stronger effect = lower value 0.176 | S. cerevisiae deletion strains, locus YOR061W, strain CKA2, stronger effect = lower value 0.0575 | S. cerevisiae deletion strains, locus YOR069W, strain VPS5, stronger effect = lower value 0.36 | S. cerevisiae deletion strains, locus YOR083W, strain WHI5 (second series), stronger effect = lower value 0.774 | S. cerevisiae deletion strains, locus YOR136W, strain idh2, stronger effect = lower value 0.139 | S. cerevisiae deletion strains, locus YOR144C, strain elg1, stronger effect = lower value 0.541 | S. cerevisiae deletion strains, locus YOR184W, strain ser1, stronger effect = lower value 0.128 | S. cerevisiae deletion strains, locus YOR316C, strain cot1, stronger effect = lower value 0.132 | S. cerevisiae deletion strains, locus YPL051W, strain arl3, stronger effect = lower value 0.881 | S. cerevisiae deletion strains, locus YPR119W, strain clb2, stronger effect = lower value 0.31 | S. cerevisiae deletion strains, locus YPR163C, strain tif3, stronger effect = lower value 0.0768 | S. cerevisiae deletion strains, locus YPR167C, strain met16, stronger effect = lower value 0.196 | S. cerevisiae deletion strains, strain wtn01, stronger effect = lower value 0.0859 | S. cerevisiae strains, strain wild type, stronger effect = lower value 0.0579
0.107 (active) and 0.972 (inactive): S. cerevisiae deletion strains, locus YPL241C, strain CIN2, stronger effect = lower value
inactive: S. cerevisiae deletion strains, locus YKL009W, strain mrt4, stronger effect = lower value 0.978 | S. cerevisiae deletion strains, locus YKL068W, stronger effect = lower value 1.01 | S. cerevisiae deletion strains, locus YKL085W, strain MDH1 (second series), stronger effect = lower value 1 | S. cerevisiae deletion strains, locus YKL085W, strain MDH1, stronger effect = lower value 1 | S. cerevisiae deletion strains, locus YKL160W, strain elf1, stronger effect = lower value 0.937 | S. cerevisiae deletion strains, locus YKR026C, strain gcn3, stronger effect = lower value 1.02 | S. cerevisiae deletion strains, locus YKR091W, strain srl3, stronger effect = lower value 1.03 | S. cerevisiae deletion strains, locus YLL001W, strain dnm1, stronger effect = lower value 0.964 | S. cerevisiae deletion strains, locus YLL026W, stronger effect = lower value 0.981 | S. cerevisiae deletion strains, locus YLL041C, strain sdh2, stronger effect = lower value 0.976 | S. cerevisiae deletion strains, locus YLR027C, strain aat2, stronger effect = lower value 0.946 | S. cerevisiae deletion strains, locus YLR113W, strain HOG1, stronger effect = lower value 0.996 | S. cerevisiae deletion strains, locus YLR221C, strain rsa3, stronger effect = lower value 0.932 | S. cerevisiae deletion strains, locus YLR258W, strain gsy2, stronger effect = lower value 0.941 | S. cerevisiae deletion strains, locus YLR262C, strain YPT6 (second series), stronger effect = lower value 1.1 | S. cerevisiae deletion strains, locus YLR320W, strain mms22, stronger effect = lower value 1 | S. cerevisiae deletion strains, locus YLR357W, strain rsc2, stronger effect = lower value 0.996 | S. cerevisiae deletion strains, locus YLR370C, strain arc18, stronger effect = lower value 0.962 | S. cerevisiae deletion strains, locus YLR384C, strain iki3, stronger effect = lower value 0.984 | S. cerevisiae deletion strains, locus YML120C, strain ndi1, stronger effect = lower value 0.971 | S. cerevisiae deletion strains, locus YMR078C, strain ctf18, stronger effect = lower value 1.04 | S. cerevisiae deletion strains, locus YMR125W, strain sto1, stronger effect = lower value 0.95 | S. cerevisiae deletion strains, locus YMR129W, stronger effect = lower value 0.977 | S. cerevisiae deletion strains, locus YMR205C, strain PFK2, stronger effect = lower value 0.966 | S. cerevisiae deletion strains, locus YNL071W, strain lat1, stronger effect = lower value 1.05 | S. cerevisiae deletion strains, locus YNL128W, strain TEP1, stronger effect = lower value 1 | S. cerevisiae deletion strains, locus YNL175C, strain NOP13, stronger effect = lower value 1.07 | S. cerevisiae deletion strains, locus YNL183C, strain NPR1, stronger effect = lower value 0.944 | S. cerevisiae deletion strains, locus YNL197C, strain WHI3, stronger effect = lower value 1.05 | S. cerevisiae deletion strains, locus YNL248C, strain rpa49, stronger effect = lower value 0.978 | S. cerevisiae deletion strains, locus YNL250W, strain rad50, stronger effect = lower value 1 | S. cerevisiae deletion strains, locus YNL271C, strain bni1, stronger effect = lower value 1 | S. cerevisiae deletion strains, locus YNL298W, strain CLA4, stronger effect = lower value 1 | S. cerevisiae deletion strains, locus YNL322C, strain KRE1 (second series), stronger effect = lower value 1.04 | S. cerevisiae deletion strains, locus YNR049C, strain mso1, stronger effect = lower value 0.968 | S. cerevisiae deletion strains, locus YOL012C, strain htz1 0.211 | S. cerevisiae deletion strains, locus YOR001W, strain rrp6, stronger effect = lower value 0.956 | S. cerevisiae deletion strains, locus YOR070C, strain gyp1, stronger effect = lower value 0.948 | S. cerevisiae deletion strains, locus YOR080W, strain dia2, stronger effect = lower value 0.976 | S. cerevisiae deletion strains, locus YOR083W, strain WHI5, stronger effect = lower value 0.915 | S. cerevisiae deletion strains, locus YOR106W, strain vam3, stronger effect = lower value 0.88 | S. cerevisiae deletion strains, locus YOR231W, strain MKK1, stronger effect = lower value 1 | S. cerevisiae deletion strains, locus YOR265W, strain rbl2, stronger effect = lower value 0.961 | S. cerevisiae deletion strains, locus YOR270C, strain vph1, stronger effect = lower value 0.866 | S. cerevisiae deletion strains, locus YOR290C, strain snf2, stronger effect = lower value 0.981 | S. cerevisiae deletion strains, locus YPL078C, strain atp4, stronger effect = lower value 0.989 | S. cerevisiae deletion strains, locus YPL106C, strain sse1, stronger effect = lower value 1.02 | S. cerevisiae deletion strains, locus YPL240C, strain hsp82, stronger effect = lower value 0.98 | S. cerevisiae deletion strains, locus YPL256C, strain CLN2, stronger effect = lower value 0.975 | S. cerevisiae deletion strains, locus YPR141C, strain kar3, stronger effect = lower value 1.02
0.123 (active) and 0.981 (inactive): S. cerevisiae deletion strains, locus YMR307W, strain GAS1, stronger effect = lower value
